Measurements from the supplement of paper PMC10849652.
Targets with a hit are over-represented here; the source holds about 8,800 in all. About 0.5% of all pairs of compound and target were hits.

Experiments:
Assay in all cases: log2 fold change, soluble protein after heating vs DMSO (PISA); higher = thermal stabilisation; K562 lysate, 10 uM; active = over 0.2 and 3.5 SD of the protein, either way, in both replicates (recomputed)
nilotinib = compound: Cc1cn(-c2cc(NC(=O)c3ccc(C)c(Nc4nccc(-c5cccnc5)n4)c3)cc(C(F)(F)F)c2)cn1 [nilotinib]
Method in brief: (§1)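 Dounce homogenisation of K562 pellets in PBS pH 7.4 with 1 mM MgCl2 produced a crude extract, used at 1 mg/mL protein. Exposure to 10 μM compound lasted 30 min, and aliquots were then heated for 3 min across 48°C-58°C, pooled and brought to 0.5% NP-40 at 4°C. The supernatant after 21,000xg for 90 min was quantified by TMTpro 16plex LC-MS/MS with channel sums equalised. Duplicate values are given as log-two fold change in thermal stability relative to solvent controls.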

[1] = compound: Cc1nc(Nc2n[nH]c3c2CN(C(=O)N[C@H](CN(C)C)c2ccccc2)C3(C)C)c2sccc2n1
Method in brief: as §1

dasatinib = compound: Cc1nc(Nc2ncc(C(=O)Nc3c(C)cccc3Cl)s2)cc(N2CCN(CCO)CC2)n1 [dasatinib]
Method in brief: as §1

[2] = compound: Cc1ncc(-c2ccnc(Nc3ccc(S(C)(=O)=O)cc3)n2)n1C(C)C
Method in brief: as §1

[3] = compound: Cn1cc(-c2ccc3c(c2)CCN3C(=O)Cc2cccc(C(F)(F)F)c2)c2c(N)ncnc21
Method in brief: as §1

quisinostat = compound: Cn1cc(CNCC2CCN(c3ncc(C(=O)NO)cn3)CC2)c2ccccc21 [quisinostat]
Method in brief: as §1

tipifarnib = compound: Cn1cncc1[C@@](N)(c1ccc(Cl)cc1)c1ccc2c(c1)c(-c1cccc(Cl)c1)cc(=O)n2C [tipifarnib]
Method in brief: as §1

[4] = compound: NC(=O)Nc1cc(-c2cccc(F)c2)sc1C(=O)N[C@H]1CCCNC1
Method in brief: as §1

[5] = compound: NC(=O)c1cnc(N[C@@H]2CCCC[C@@H]2N)nc1Nc1cccc(-n2nccn2)c1
Method in brief: as §1

[6] = compound: NC1(c2ccc(-c3nc4ccn5c(=O)[nH]nc5c4cc3-c3ccccc3)cc2)CCC1
Method in brief: as §1

[7] = compound: NCC(=O)Nc1ccc(-n2nc(C(F)(F)F)cc2-c2ccc3c(ccc4ccccc43)c2)cc1
Method in brief: as §1

vorinostat = compound: O=C(CCCCCCC(=O)Nc1ccccc1)NO [vorinostat]
Method in brief: as §1

silmitasertib = compound: O=C(O)c1ccc2c(c1)nc(Nc1cccc(Cl)c1)c1ccncc12 [silmitasertib]
Method in brief: as §1

[8] = compound: O=C1NC(=O)C(c2cnc3ccccn23)=C1c1cn2c3c(cc(F)cc13)CN(C(=O)N1CCCCC1)CC2
Method in brief: as §1

entospletinib = compound: c1cn2cc(-c3ccc4cn[nH]c4c3)nc(Nc3ccc(N4CCOCC4)cc3)c2n1 [entospletinib]
Method in brief: as §1

Measured: log2 fold change

ANAPC7 (UniProt Q9UJX3)
Chain of UniProt Q9UJX3 (Q9UJX3 whole entry, looked up): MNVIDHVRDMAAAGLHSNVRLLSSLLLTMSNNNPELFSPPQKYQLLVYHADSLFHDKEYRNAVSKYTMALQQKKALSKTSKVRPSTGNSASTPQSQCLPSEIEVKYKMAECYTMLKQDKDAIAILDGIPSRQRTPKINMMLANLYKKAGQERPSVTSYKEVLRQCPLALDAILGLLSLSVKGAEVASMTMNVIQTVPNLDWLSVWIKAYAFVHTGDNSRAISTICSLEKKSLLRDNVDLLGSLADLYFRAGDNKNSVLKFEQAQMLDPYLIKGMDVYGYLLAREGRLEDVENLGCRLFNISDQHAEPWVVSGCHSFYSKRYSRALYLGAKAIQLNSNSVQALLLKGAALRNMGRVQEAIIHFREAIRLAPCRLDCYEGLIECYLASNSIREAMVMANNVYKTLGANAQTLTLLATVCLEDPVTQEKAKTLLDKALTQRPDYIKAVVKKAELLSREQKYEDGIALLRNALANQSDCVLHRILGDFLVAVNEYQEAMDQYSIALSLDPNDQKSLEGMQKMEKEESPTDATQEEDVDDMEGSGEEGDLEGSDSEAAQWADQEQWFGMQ
inactive: nilotinib -0.004 | [1] -0.006 | dasatinib -0.004 | [2] 0.008 | [3] 0.02 | quisinostat -0.054 | tipifarnib -0.019 | [4] 0.03 | [5] 0 | [6] -0.018 | [7] -0.035 | silmitasertib 0.023 | [8] 0.007 | entospletinib 0.046
active: vorinostat -0.218

ACIN1 isoform 5 (UniProt Q9UKV3)
Chain of UniProt Q9UKV3 (Q9UKV3 whole entry, looked up): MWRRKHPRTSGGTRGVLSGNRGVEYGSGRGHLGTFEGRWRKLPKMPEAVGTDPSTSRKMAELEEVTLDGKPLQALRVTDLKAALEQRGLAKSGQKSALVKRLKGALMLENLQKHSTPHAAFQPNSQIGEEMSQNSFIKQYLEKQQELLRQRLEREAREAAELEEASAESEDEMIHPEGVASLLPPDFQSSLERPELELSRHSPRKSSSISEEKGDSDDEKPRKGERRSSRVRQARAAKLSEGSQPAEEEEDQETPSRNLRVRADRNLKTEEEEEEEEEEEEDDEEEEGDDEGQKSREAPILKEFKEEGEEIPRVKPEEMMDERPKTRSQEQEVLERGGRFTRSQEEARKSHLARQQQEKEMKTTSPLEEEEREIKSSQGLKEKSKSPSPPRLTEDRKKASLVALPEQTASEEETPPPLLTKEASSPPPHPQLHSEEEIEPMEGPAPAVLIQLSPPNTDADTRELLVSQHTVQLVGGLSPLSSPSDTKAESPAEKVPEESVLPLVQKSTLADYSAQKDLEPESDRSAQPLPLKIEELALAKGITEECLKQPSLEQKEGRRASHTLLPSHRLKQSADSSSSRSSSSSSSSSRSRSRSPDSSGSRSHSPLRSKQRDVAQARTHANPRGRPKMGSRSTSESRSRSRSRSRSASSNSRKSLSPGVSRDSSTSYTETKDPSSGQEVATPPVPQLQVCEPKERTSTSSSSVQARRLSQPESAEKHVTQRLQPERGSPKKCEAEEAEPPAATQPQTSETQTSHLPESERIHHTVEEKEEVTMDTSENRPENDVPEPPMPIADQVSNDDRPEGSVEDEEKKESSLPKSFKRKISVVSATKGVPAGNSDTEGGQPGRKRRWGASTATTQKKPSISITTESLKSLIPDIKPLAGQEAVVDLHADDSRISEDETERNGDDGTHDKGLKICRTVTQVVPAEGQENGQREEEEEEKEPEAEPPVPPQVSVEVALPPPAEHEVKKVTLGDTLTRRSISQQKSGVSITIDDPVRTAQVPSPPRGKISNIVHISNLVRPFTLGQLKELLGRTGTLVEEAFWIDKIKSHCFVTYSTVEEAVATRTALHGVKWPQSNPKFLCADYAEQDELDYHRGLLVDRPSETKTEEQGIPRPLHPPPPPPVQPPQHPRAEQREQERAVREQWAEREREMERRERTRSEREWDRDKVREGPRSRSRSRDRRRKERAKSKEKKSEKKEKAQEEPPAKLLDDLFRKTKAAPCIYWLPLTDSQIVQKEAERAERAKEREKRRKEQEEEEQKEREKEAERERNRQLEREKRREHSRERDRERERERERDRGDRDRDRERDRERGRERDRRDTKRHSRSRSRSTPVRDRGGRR
inactive: nilotinib 0.017 | [1] -0.018 | dasatinib -0.012 | [2] 0.001 | [3] 0.008 | quisinostat 0.011 | tipifarnib 0 | [4] -0.063 | [5] 0.024 | [6] 0.01 | [7] 0.035 | vorinostat 0.007 | silmitasertib 0.001 | [8] -0.012 | entospletinib -0.003

APEX1 (UniProt P27695)
Chain of UniProt P27695 (P27695 whole entry, looked up): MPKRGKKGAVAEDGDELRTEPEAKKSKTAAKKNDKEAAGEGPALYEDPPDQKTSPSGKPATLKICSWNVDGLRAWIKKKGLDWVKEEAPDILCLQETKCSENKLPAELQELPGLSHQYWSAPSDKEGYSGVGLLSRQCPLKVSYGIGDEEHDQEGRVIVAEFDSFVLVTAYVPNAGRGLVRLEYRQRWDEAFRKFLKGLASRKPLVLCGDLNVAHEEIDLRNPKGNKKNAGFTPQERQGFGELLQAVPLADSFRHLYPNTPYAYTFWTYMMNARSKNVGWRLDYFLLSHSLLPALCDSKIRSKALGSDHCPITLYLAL
inactive: nilotinib 0.045 | [1] -0.037 | dasatinib 0.002 | [2] -0.027 | [3] 0.018 | quisinostat 0.016 | tipifarnib 0.001 | [4] 0.021 | [5] -0.011 | [6] -0.008 | [7] 0.007 | vorinostat -0.15 | silmitasertib 0.026 | [8] -0.001 | entospletinib -0.002

ALDH5A1 isoform 2 (UniProt P51649)
Chain of UniProt P51649 (P51649 whole entry, looked up): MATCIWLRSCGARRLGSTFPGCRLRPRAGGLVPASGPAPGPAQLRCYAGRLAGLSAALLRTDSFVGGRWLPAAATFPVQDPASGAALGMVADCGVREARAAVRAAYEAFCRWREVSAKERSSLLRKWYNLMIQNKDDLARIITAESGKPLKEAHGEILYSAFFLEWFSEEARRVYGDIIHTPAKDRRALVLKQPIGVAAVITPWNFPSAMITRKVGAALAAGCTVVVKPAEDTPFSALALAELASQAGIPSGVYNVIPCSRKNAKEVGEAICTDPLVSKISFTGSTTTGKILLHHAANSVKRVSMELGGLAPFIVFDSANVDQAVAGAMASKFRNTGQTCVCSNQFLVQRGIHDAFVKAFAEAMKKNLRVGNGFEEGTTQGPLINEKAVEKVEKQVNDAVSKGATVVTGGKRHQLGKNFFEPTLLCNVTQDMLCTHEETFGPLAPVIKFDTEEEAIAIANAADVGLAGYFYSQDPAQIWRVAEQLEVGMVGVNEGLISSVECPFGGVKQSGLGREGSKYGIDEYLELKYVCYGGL
inactive: nilotinib 0.003 | [1] -0.019 | dasatinib -0.005 | [2] -0.015 | [3] -0.003 | quisinostat 0.028 | tipifarnib -0.063 | [4] 0.04 | [5] 0.004 | [6] -0.023 | [7] -0.02 | silmitasertib -0.005 | [8] -0.057 | entospletinib 0.003
active: vorinostat 0.371

AGO4 (UniProt Q9HCK5)
inactive: nilotinib -0.152 | [1] 0.07 | dasatinib 0 | [2] 0.004 | [3] -0.022 | quisinostat -0.037 | tipifarnib 0.005 | [4] 0.015 | [5] 0.014 | [6] -0.002 | [7] -0.007 | vorinostat 0.09 | silmitasertib -0.018 | [8] -0.006 | entospletinib -0.013

ADK, A0A5F9ZH76
inactive: nilotinib -0.267 | [1] 0.089 | [2] 0.065 | tipifarnib 0.487 | [5] -0.083

ALKBH1 (UniProt Q13686)
Chain of UniProt Q13686 (Q13686 whole entry, looked up): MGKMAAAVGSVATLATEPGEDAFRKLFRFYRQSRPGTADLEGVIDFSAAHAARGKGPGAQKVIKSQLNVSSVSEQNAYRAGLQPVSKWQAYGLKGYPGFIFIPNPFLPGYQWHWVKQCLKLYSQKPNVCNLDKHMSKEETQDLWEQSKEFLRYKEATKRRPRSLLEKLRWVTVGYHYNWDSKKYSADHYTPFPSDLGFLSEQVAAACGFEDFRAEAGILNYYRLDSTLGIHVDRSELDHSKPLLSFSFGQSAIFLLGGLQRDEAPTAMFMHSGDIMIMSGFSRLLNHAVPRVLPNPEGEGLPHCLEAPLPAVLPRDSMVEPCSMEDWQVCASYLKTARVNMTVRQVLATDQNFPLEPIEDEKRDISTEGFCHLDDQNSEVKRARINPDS
inactive: nilotinib -0.087 | [1] -0.026 | dasatinib -0.249 | [2] -0.052 | [3] 0.007 | tipifarnib 0.137 | [6] 0.116 | [7] -0.089 | silmitasertib 0.135 | entospletinib -0.052
active: vorinostat -0.284

ARL13B (UniProt Q3SXY8)
Chain of UniProt Q3SXY8 (Q3SXY8 whole entry, looked up): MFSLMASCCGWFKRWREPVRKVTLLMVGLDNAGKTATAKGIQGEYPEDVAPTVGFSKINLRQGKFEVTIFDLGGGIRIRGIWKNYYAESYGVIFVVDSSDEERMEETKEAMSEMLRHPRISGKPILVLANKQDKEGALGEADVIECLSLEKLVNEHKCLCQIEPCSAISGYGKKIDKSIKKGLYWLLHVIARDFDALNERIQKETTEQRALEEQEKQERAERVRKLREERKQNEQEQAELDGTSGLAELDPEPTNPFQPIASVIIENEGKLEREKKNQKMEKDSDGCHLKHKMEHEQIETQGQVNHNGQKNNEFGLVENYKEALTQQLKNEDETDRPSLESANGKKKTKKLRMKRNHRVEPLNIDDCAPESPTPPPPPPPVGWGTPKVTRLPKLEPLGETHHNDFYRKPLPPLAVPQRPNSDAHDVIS
inactive: dasatinib 0 | [3] -0.012 | quisinostat -0.313 | [4] 0.095 | [5] 0.131 | [6] 0.013 | [7] 0.01 | vorinostat -0.186 | silmitasertib -0.024 | [8] -0.064

ANXA2 (UniProt H0YL33)
inactive: nilotinib -0.153 | [1] 0.008 | dasatinib -0.069 | [2] 0.074 | [3] 0.022 | quisinostat 0.134 | tipifarnib 0.199 | [4] -0.196 | [5] -0.078 | [6] 0.089 | vorinostat -0.153 | silmitasertib 0.16 | [8] 0.042

ACTG1 (UniProt K7EM38)
inactive: [5] 0.171 | entospletinib -0.453

ABI1 isoform 6 (UniProt Q8IZP0)
inactive: [5] 0.113 | entospletinib -0.115

ABRACL (UniProt Q9P1F3)
Chain of UniProt Q9P1F3 (Q9P1F3 whole entry, looked up): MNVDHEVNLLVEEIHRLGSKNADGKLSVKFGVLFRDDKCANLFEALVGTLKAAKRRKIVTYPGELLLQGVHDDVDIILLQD
inactive: nilotinib 0.194 | [1] 0.006 | dasatinib -0.119 | [2] -0.042 | [3] -0.067 | quisinostat 0.053 | tipifarnib 0.023 | [4] -0.083 | [5] 0.037 | [6] -0.076 | silmitasertib 0.111 | [8] 0.088
active: vorinostat -0.845

ALG13 isoform 2 (UniProt Q9NP73)
inactive: nilotinib 0.142 | [1] -0.082 | [2] -0.066 | tipifarnib 0.371

ALKBH7 (UniProt Q9BT30)
Chain of UniProt Q9BT30 (Q9BT30 whole entry, looked up): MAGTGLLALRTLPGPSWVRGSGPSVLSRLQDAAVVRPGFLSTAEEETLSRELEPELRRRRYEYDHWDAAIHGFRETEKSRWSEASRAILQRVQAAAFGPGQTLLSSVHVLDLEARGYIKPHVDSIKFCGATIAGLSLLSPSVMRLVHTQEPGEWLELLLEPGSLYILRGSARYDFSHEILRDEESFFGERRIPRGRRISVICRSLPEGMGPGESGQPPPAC
inactive: nilotinib -0.039 | [1] -0.04 | dasatinib -0.017 | [2] -0.452 | [3] -0.226 | quisinostat 0.006 | tipifarnib 0.107 | [4] 0.044 | [6] -0.099 | silmitasertib -0.031 | [8] 0.079 | entospletinib 0.151
active: vorinostat 1.23

ANKRD44 isoform 2 (UniProt Q8N8A2)
inactive: nilotinib -0.19 | [1] -0.03 | [2] -0.216 | tipifarnib 0 | [5] -0.019 | [6] 0.025 | [7] 0.127 | vorinostat 0.073 | silmitasertib 0.005 | entospletinib -0.115

ARMCX5 (UniProt Q6P1M9)
inactive: nilotinib 0.035 | [1] 0.009 | dasatinib -0.039 | [2] 0.037 | [3] -0.07 | tipifarnib -0.023 | [5] 0.02 | [6] -0.027 | [7] -0.233 | vorinostat 0.102 | silmitasertib 0.013 | entospletinib 0.088

ANKRD40 (UniProt Q6AI12)
Chain of UniProt Q6AI12 (Q6AI12 whole entry, looked up): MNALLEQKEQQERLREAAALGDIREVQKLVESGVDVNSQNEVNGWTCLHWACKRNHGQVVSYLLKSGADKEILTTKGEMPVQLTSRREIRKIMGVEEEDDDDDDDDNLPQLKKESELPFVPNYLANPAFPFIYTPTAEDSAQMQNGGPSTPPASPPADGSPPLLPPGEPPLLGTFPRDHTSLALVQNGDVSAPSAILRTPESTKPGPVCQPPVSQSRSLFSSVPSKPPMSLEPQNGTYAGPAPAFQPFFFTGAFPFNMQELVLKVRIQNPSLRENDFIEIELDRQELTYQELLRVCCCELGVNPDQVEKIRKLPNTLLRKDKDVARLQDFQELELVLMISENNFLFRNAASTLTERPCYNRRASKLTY
active: [7] 0.914
inactive: nilotinib -0.04 | [1] -0.115 | dasatinib 0.197 | [2] 0.071 | [3] -0.064 | quisinostat -0.161 | tipifarnib 0.137 | [4] -0.001 | [6] -0.119 | vorinostat -0.217 | silmitasertib -0.088 | [8] 0.007 | entospletinib -0.057

ACVR1 (UniProt Q04771)
Chain of UniProt Q04771 (Q04771 whole entry, looked up): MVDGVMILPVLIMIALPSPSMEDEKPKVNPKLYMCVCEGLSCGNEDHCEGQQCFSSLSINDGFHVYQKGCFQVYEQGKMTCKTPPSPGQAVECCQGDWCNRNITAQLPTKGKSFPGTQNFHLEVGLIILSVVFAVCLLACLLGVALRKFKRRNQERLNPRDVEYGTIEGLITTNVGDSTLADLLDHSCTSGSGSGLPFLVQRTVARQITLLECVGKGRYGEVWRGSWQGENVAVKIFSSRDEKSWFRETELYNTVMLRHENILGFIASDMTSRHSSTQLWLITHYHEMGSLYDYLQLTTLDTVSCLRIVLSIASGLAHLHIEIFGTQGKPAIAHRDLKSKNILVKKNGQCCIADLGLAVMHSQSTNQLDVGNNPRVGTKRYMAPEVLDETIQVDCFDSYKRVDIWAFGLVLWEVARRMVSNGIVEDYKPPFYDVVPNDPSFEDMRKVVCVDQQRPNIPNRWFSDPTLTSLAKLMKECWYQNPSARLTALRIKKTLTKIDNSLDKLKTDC
inactive: nilotinib -0.11 | [1] 0.013 | dasatinib 0.258 | [2] 0.476 | [3] -0.046 | tipifarnib -0.309
